Compound activity (PubChem BioAssay)
PfHsp90 set2 – inhibits growth of yeast expressing Plasmodium falciparum Hsp90; S. cerevisiae expressing PfHsp90, BacTiter-Glo ATP, 48 h; yeast lacking PDR1 and PDR3 efflux regulators; inhibition, % at 9.4 µM; 0.32% of 310,000 active; AID 504621;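 active = every replicate shows inhibition above about 80%, whatever the replicate mean, limit read from the data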
tim23-1 inh – tim23-1 yeast growth inhibition | S. cerevisiae tim23-1 growth, BacTiter-Glo luminescence, 24 h | inhibition, % at 20 µM | 1.3% of 330,000 active | AID 463212;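 active = growth inhibition of the mutant yeast at or above 50%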;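 note: temperature-sensitive mutant grown at 25 °C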
SKKanGAS inh – inhibitors of SKKanGAS S. pyogenes growth in kanamycin (SK-promoter or general growth effect). 1.3% of 300,000 active. inhibition, % at 7.5 µM. BacTiter-Glo, 6 h;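 active = mean replicate score, as percent of positive control median, at least 50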;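 note: strain carries kanamycin resistance gene driven by streptokinase promoter and grows in 40 µg/ml kanamycin; loss of luminescence reflects streptokinase promoter inhibition or plain growth inhibition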
TIM10 inh – inhibits growth of TIM10 yeast strain; S. cerevisiae TIM10 strain growth, BacTiter-Glo luminescence, 24 h; 1.4% of 330,000 active; inhibition, % at 10 µM; AID 463195;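 active = inhibition of 40% or more at the single tested concentration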;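 note: wild-type TIM10 isogenic control strain grown at permissive 25 °C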
tim10-1 inh – tim10-1 yeast growth inhibition; inhibition, % at 20 µM; 2.2% of 330,000 active; S. cerevisiae tim10-1 ts strain growth, BacTiter-Glo, 24 h;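 active = inhibition of at least 40%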;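 note: mutant grown at 25 °C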
EBI2 block – EBI2 (human) antagonism; 0.81% of 360,000 active; P32249; EBI2 beta-arrestin recruitment, luminescence, 7a,25-OHC stimulated; inhibition, % at 5 µM; in the data active = inhibition above about 38%;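 note: enzyme fragment complementation signal reports receptor beta-arrestin coupling in cells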
Target sequence (P32249 whole entry, looked up, the tested form may be a part): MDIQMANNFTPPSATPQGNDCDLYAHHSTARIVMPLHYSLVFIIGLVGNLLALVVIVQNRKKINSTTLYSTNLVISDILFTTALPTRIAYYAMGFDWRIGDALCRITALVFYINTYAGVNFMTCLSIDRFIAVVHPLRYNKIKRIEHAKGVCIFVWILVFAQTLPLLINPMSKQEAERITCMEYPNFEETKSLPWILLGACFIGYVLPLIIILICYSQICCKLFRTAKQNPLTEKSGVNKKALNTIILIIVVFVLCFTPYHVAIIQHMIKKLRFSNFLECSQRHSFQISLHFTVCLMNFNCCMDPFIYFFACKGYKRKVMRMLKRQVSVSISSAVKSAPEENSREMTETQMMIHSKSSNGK
tim10-1 conf – tim10-1 yeast growth inhibition, confirmed | AID 463213 | shares compounds with tim10-1 inh | inhibition, % at 20 µM | S. cerevisiae tim10-1 ts strain growth, BacTiter-Glo, 24 h | 56% of 7,400 active;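 active = inhibition of yeast growth at or above a set limit in either of two repeat tests at 20 µM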;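 note: tim10-1 mutant grown at permissive 25 °C to find synthetic lethal compounds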
Hits are given with their value; n = inactive; x = not tested or not shown. Shown are actives, neighbours in structure and some others; about 4.7% of the full set was active somewhere.

SMILES	PfHsp90 set2	tim23-1 inh	SKKanGAS inh	TIM10 inh	tim10-1 inh	EBI2 block	tim10-1 conf
Cc1c(Cl)cccc1NC(=S)N1CCN(S(=O)(=O)c2cccs2)CC1	n	n	n	n	n	n	x
O=C(COc1ccccc1)NCC(c1ccco1)N1CCN(c2ccc(F)cc2)CC1 (centres undefined)	x	n	n	n	41	n	n
NNC(=O)c1ccc(COc2ccc3ccccc3c2)o1	n	n	n	n	42	n	n
Cc1coc2c1C(=O)C(=O)c1c-2ccc2c(C)cccc12	n	n	72.9	n	51.4	n	n
CC1(c2ccc(OC(F)F)cc2)NC(=O)N(/N=C/c2c(O)ccc3ccccc23)C1=O (centres undefined)	n	n	n	n	41.9	n	n
Cc1nc(-c2cccc(S(=O)(=O)N3CC(C)OC(C)C3)c2)cs1 (centres undefined)	n	n	n	n	n	n	x
O=C1C(Cc2ccccc2)Nc2ncnc(N3CCOCC3)c2N1Cc1ccc(Br)cc1 (centres undefined)	n	n	n	n	n	n	x
Nc1o[nH]c(=O)c1C1CCCCC1	n	x	x	x	x	n	x
CCN(C[C@H]1N[C@@](CC)(C(=O)OC)[C@H]2C(=O)N(Cc3ccccc3)C(=O)[C@@H]12)C(=O)c1ccccc1	n	n	x	n	n	n	x
COc1ccc(C)cc1NC(=O)c1cc(S(=O)(=O)N2CCC3(CC2)OCCO3)ccc1F	n	n	n	n	45.9	n	n
O=C(O)c1cccc(NC(=O)c2ccc3c(c2)C(=O)N(Cc2ccco2)C3=O)c1	n	n	n	n	n	n	x
Cc1c(C(=O)/C=C/c2cccs2)oc2ccc(F)cc12	n	n	n	n	45.1	n	38.0
CCOc1ccc(-n2cc(C(=O)Nc3cccc(OC)c3)c3cc(OC)c(OC)cc3c2=O)cc1	n	n	n	n	42	n	36
CCCc1cc(C(=O)Nc2cccc([N+](=O)[O-])c2)cs1	n	n	n	n	41	n	31
Cc1c(C(=O)NCCSc2ccc(Cl)cc2)cccc1[N+](=O)[O-]	n	n	n	n	41	n	37
O=S(=O)(c1cccc(-c2cn3cc(Cl)ccc3n2)c1)N1CCOCC1	n	n	n	n	42	n	32
Cc1c(OCC(=O)NCCCN2CCOCC2)ccc2c3c(c(=O)oc12)CCCC3	n	n	n	n	45.9	n	n
S=C(Nc1nc2c(s1)CCCC2)NC1CC1	n	n	n	n	41.3	n	n
O=C(Nc1nc(-c2cc(Cl)sc2Cl)cs1)c1ccccc1	x	n	n	n	44	n	n
O=C(NNc1nc2ccccc2s1)c1ccccc1F	n	n	n	n	47.2	n	n
CC(C)c1ccc(/C=C/C(=O)CCC(=O)O)cc1	n	n	n	n	41	n	n
OCCCNc1ncnc2c1ncn2[C@H]1CN(Cc2ccc3c(c2)OCO3)C[C@@H](CO)O1	x	x	x	x	x	n	x
Cc1noc(C)c1S(=O)(=O)Nc1ccccc1N1CCOCC1	n	n	n	n	n	n	x
Cc1ccc(C)c(C2C(=O)c3ccccc3C2=O)c1	n	n	n	n	n	n	x
O=S(=O)(c1ccc(Br)s1)n1cccn1	x	n	n	n	n	n	x
SMILES	PfHsp90 set2	tim23-1 inh	SKKanGAS inh	TIM10 inh	tim10-1 inh	EBI2 block	tim10-1 conf
C/C(=N\NC(=S)Nc1c(C)cccc1C)c1cc2ccccc2o1	n	n	n	n	42	n	n
N#CCCn1cc(C(=O)Nc2ccc([N+](=O)[O-])cc2)c(-c2cccs2)n1	n	n	n	n	n	n	x
c1ccc2c(c1)OC(CCCN1CCCCC1)c1ccccc1S2 (centres undefined)	n	n	n	n	n	n	x
Cc1ccc(S(=O)(=O)NCCc2nnc(SCc3cccnc3)n2C)cc1	n	n	n	n	n	n	x
CCOC(=O)C1=C(C)N(c2ccc(C)c(C)c2)C(=O)/C1=C\c1ccco1	n	n	n	n	n	n	x
Cc1cc(C)c2[nH]c(C(=O)Nc3ccc(F)cc3Br)cc2c1	n	n	n	n	n	n	x
CC(C)(C)N(Cc1ccccc1)C(=O)c1ccc(Cl)cc1[N+](=O)[O-]	n	n	n	n	43.3	n	28.6
Cc1nn(CCCC(=O)Nc2cc(Oc3ccc(F)cc3)cc([N+](=O)[O-])c2)c(C)c1[N+](=O)[O-]	x	n	n	n	41.4	n	n
Cc1cc(C)nc(OC(=O)c2c(Cl)cc(Cl)cc2Cl)n1	n	n	n	n	44	n	33
COc1ccc(CNC(=O)COC(=O)c2cc(C)oc2C)cc1	x	x	x	x	x	n	x
Cc1cccc(-n2c(C)cc(C(=S)N3CCOCC3)c2C)c1C	n	n	n	n	44	n	n
Cc1noc(C)c1C(=O)N1CCC1(C)C(=O)NS(=O)(=O)c1cccc(F)c1 (centres undefined)	x	x	x	x	x	n	x
Cc1nc2scc(C)n2c(=O)c1S(=O)(=O)N1CCN(c2cccc(C(F)(F)F)c2)CC1	n	n	n	n	50.1	n	43.1
COc1ccc(CN(C2CCCC2)S(=O)(=O)c2ccc(-n3cnnn3)cc2)cc1OC	n	n	n	n	n	n	x
COc1cc(Br)cc(/C=C/c2ccc3cccc(O)c3n2)c1O	n	n	101	n	49	n	38
Cc1ccc(-n2nnnc2CNC(=O)c2ccc([N+](=O)[O-])o2)cc1C	n	n	n	n	42.8	n	31.2
Cc1ccc(C(=O)COC(=O)C2CC(=O)N(c3nc(-c4ccccc4)cs3)C2)cc1 (centres undefined)	n	n	n	n	40	n	n
Cc1n[nH]c(=O)nc1N/N=C/c1ccc(O)c([N+](=O)[O-])c1	n	n	n	n	n	n	x
Fc1ccc(CNC(=S)Nc2cccc(C(F)(F)F)c2)cc1	n	n	n	n	51	n	43
O=C(c1ccc(S(=O)(=O)Cc2cc(F)ccc2F)c([N+](=O)[O-])c1)N1CCCCC1	n	n	n	n	44	n	29
CCN(CC)S(=O)(=O)c1ccc(N2CCOCC2)c(NC(=S)NC(=O)c2ccco2)c1	n	n	n	n	n	n	x
Cc1ccc(S(=O)(=O)N2C[C@H]3C(=O)C[C@@H](c4ccccc4)N(S(C)(=O)=O)[C@H]3C[C@H]2c2ccccc2)cc1	x	x	x	x	x	n	x
CCCCn1c(-c2csc3c2CCC(C)C3)n[nH]c1=S (centres undefined)	n	n	n	n	51	n	n
COc1ccc(OC)c(C2=Nn3c(nnc3-c3ccco3)SC2)c1	n	n	n	n	n	n	x
Cc1nc2cc(NS(=O)(=O)c3c(C)c(C)cc(C)c3C)ccc2s1	n	n	n	n	42	n	33
Cc1ccc(-c2noc(CN(C(=O)C(c3ccccc3)c3ccccc3)C(C)C)n2)cc1	n	n	n	n	41	n	n
Cn1nnc(NC(=S)NC(=O)c2cccc3c(Br)cccc23)n1	n	n	n	n	51	n	n
FC(F)(F)c1cccc(NC(=S)NCc2ccc(Cl)cc2)c1	n	n	73	n	43	n	n
